Screening results: PubChem, National Center for Advancing Translational Sciences (NCATS)
The entries come from a sample that favours hits as a whole.
NS1 function inh = blocks influenza NS1 protein function. actives 0.4% (n = 270,000). Potency, µM (top dose mostly 46.1 µM); calls by dose curve; also: actives are rising curves; nearly all actives have a fitted effect of over 50% in size
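OD600 was taken as the measure of yeast growth restored by compound in an NS1-expressing S. cerevisiae strain. Cells had been washed out of glucose medium and diluted 1:100 into galactose -URA medium, pH 6.0.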
AmpC detergent = AmpC beta-lactamase inhibition with detergent present; actives 0.041% (n = 370,000); P00811; AmpC hydrolysis of nitrocefin, absorbance 480 nm, 0.01% Triton; Potency, µM (highest dose often 114 µM), actives largely listed as inhibitors; AID 485294; also: nearly all actives have a fitted effect of over 25% in size
Target sequence (P00811 whole entry, looked up): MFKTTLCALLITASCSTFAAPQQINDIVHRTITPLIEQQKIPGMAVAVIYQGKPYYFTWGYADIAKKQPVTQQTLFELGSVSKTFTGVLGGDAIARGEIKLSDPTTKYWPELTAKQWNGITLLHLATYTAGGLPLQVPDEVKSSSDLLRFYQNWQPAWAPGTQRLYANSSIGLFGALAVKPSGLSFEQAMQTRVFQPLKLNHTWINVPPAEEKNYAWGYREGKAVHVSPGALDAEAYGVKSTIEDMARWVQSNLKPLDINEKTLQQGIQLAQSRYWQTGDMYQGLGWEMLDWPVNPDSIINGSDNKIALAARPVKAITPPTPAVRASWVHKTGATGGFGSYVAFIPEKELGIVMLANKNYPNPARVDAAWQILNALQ
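AmpC (5.3 nM in the dispensed reagent) in 20 mM phosphate pH 7.0 with 0.01% (detergent screen) or 0.0001% Triton X-100 was preincubated with compounds for 15 min at room temperature. Nitrocefin was then added from an 800 uM solution, and hydrolysis was followed at 480 nm.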
Shiga toxin inh = Shiga toxin inhibition; Vero cells, Shiga toxin protein synthesis inhibition reporter; inhibition, % at 38.7 µM; actives 9.2% (n = 290,000); AID 2315; in the data active = inhibition mostly above about 28%, no sharp cut-off; inactive = mostly below about 43%
AmpC inh no detg = inhibitors of E. coli AmpC beta-lactamase without detergent | P00811 | AmpC nitrocefin hydrolysis, absorbance 480 nm, 0.0001% Triton | Potency, µM (doses to about 57.1 µM), most hits filed as inhibitors | actives 0.52% (n = 330,000); also: nearly all actives have a fitted effect of over 20% in size
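AmpC (5.3 nM in the dispensed reagent) in 20 mM phosphate pH 7.0 with 0.01% (detergent screen) or 0.0001% Triton X-100 was preincubated with compounds for 15 min at room temperature. Nitrocefin was then added from an 800 uM solution, and hydrolysis was followed at 480 nm.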
CHX counter = counter-screen hit for Shiga toxin inhibitors, cycloheximide | cell reporter, cycloheximide protein synthesis inhibition counterscreen | AID 2314 | max response, % | actives 12% (n = 300,000); in the data active = max response mostly above about 13%, no sharp cut-off; inactive = mostly below about 14%; also: read at 38.3 µM for the half of the compounds with a filed dose
Numbers stand for hits; [ ] = remark or other dose. Unless noted, calls follow the shape of the dose curve; as a rule, active = well fitted curve in the direction sought with a large enough effect; inconclusive = small, poorly fitted or top-dose-only effect, or another doubt; inactive = no such curve, though single readings can be large; an effect the other way counts as inactive or inconclusive.

COc1ccc(CCC(=O)NCCS(=O)(=O)N2CCN(c3ccccc3)CC2)cc1 was read as AmpC detergent inactive and AmpC inh no detg inactive.
Screening c1ccc(OCCCCN2CCCCC2)cc1 returned NS1 function inh inactive, AmpC detergent inactive, Shiga toxin inh inactive, AmpC inh no detg inactive and CHX counter inactive.
Cc1cc(NC(=O)Nc2cc(F)ccc2F)no1 was read as NS1 function inh inactive, AmpC detergent inactive, Shiga toxin inh inactive, AmpC inh no detg inactive and CHX counter 9.2.
`O=C(Nc1ccncc1)c1ccc2ccccc2c1` gave NS1 function inh inactive, AmpC detergent inactive, Shiga toxin inh 57.5, AmpC inh no detg inactive and CHX counter 43.1.
`Cc1cc(N)n2ncc(-c3cccc(Br)c3)c2n1` gave NS1 function inh inactive, AmpC detergent inactive, Shiga toxin inh 110, AmpC inh no detg inactive and CHX counter 41.
Screening Oc1cccc(/C=N/NP(=S)(c2ccccc2)c2ccccc2)c1 returned NS1 function inh inactive, AmpC detergent inactive, Shiga toxin inh inactive, AmpC inh no detg inactive and CHX counter 14.
For CC(=O)c1cccc(NC(=O)C2C3C=CC(C3)C2C(=O)O)c1 (stereo unspecified) the results were NS1 function inh inactive, AmpC detergent inactive, Shiga toxin inh inactive, AmpC inh no detg inactive and CHX counter inactive.
Screening Cc1ccccc1Cn1c(=O)n(CCc2ccccc2)c(=O)c2c(C)c(C)sc21 returned AmpC detergent inactive.
CC1CCCN(S(=O)(=O)c2ccc3oc(=O)ccc3c2)C1 (stereo unspecified) was read as NS1 function inh inactive, AmpC detergent inactive, Shiga toxin inh inactive, AmpC inh no detg inactive and CHX counter inactive.
For CC(C)(C)c1ccc(OCC(=O)O)cc1 the results were NS1 function inh inactive, AmpC detergent inconclusive, Shiga toxin inh inactive, AmpC inh no detg inactive and CHX counter inactive.
For CCCCN1C(=O)C(=O)N(c2ccccc2)C1=S the results were NS1 function inh inactive, AmpC detergent inactive, Shiga toxin inh active, AmpC inh no detg inactive and CHX counter 67.
For Cc1cc(NCc2ccccc2)nc2ccccc12 the results were NS1 function inh inactive, AmpC detergent inactive, Shiga toxin inh inactive, AmpC inh no detg inactive and CHX counter inactive.
`O=C(CC(c1ccccc1)c1cc(Cl)ccc1O)N1CCOCC1` (stereo unspecified) gave NS1 function inh inactive, AmpC detergent inactive, Shiga toxin inh inactive, AmpC inh no detg inactive and CHX counter inactive.
CN1CCN(C(=O)C2CC(c3c(F)cccc3Cl)=NO2)CC1 (stereo unspecified) was read as NS1 function inh inactive, AmpC detergent inconclusive, Shiga toxin inh inactive, AmpC inh no detg inactive and CHX counter 10.
`O=c1c2ccccc2nc2n1CCN2Cc1ccc(Cl)cc1` gave NS1 function inh inactive, AmpC detergent inactive, Shiga toxin inh inactive, AmpC inh no detg inactive and CHX counter 32.8.
Cc1ccc(C(=O)Nc2ccccc2C(=O)NC(CC(=O)O)C(=O)O)cc1 (stereo unspecified) was read as NS1 function inh inactive, AmpC detergent inactive, Shiga toxin inh inactive, AmpC inh no detg inactive and CHX counter inactive.
For N#C/C(=C\c1ccc(OCc2cccc(C(=O)O)c2)cc1)C(=O)NCc1ccco1 the results were NS1 function inh inactive, AmpC detergent inactive, Shiga toxin inh 101.2, AmpC inh no detg inactive and CHX counter 51.7.
For O=C(CCCn1c2ccccc2c(=O)c2ccccc21)Nc1ccc(F)cc1Cl the results were AmpC detergent inactive.
For Cc1cc(OCc2cc(C(=O)N(C)C3CCOCC3)no2)cc(C)c1Cl the results were NS1 function inh inactive, AmpC detergent inactive, Shiga toxin inh 126, AmpC inh no detg inactive and CHX counter 86.
Screening Cc1ccc(CNC(=O)c2ccc(OCC(C)C)cc2)n1C returned NS1 function inh inactive, AmpC detergent inactive, Shiga toxin inh inactive, AmpC inh no detg inactive and CHX counter inactive.
For Cc1ccc(Cn2ccc(NC(=O)c3cc(-c4ccccc4)on3)n2)cc1 the results were NS1 function inh inactive, AmpC detergent inconclusive, Shiga toxin inh inactive, AmpC inh no detg inactive and CHX counter inactive.
For O=C(N/N=C/c1ccc(O)cc1O)c1ccc(CN2C(=O)c3cccc4cccc2c34)cc1 the results were NS1 function inh inactive, AmpC detergent inactive, Shiga toxin inh inactive, AmpC inh no detg 7.1µM and CHX counter inactive.
`Cc1ccc(OCc2nc(-c3cccs3)no2)c([N+](=O)[O-])c1` gave AmpC detergent inactive, Shiga toxin inh 99.7, AmpC inh no detg inactive and CHX counter 45.5.
`CCC(C)n1c(S(=O)(=O)O)nc2ccccc21` (stereo unspecified) gave NS1 function inh inactive, AmpC detergent inactive, Shiga toxin inh inactive, AmpC inh no detg inactive and CHX counter inactive.
CCOc1ccc(CNC(=O)c2ccc(-c3nc(CS(=O)(=O)c4ccccc4)c(C)o3)cc2)cc1 was read as AmpC detergent inactive.
CCN1CCN(c2cc(C)c3cc(NC(=O)CCC(=O)N4CCN(c5ccccc5)CC4)ccc3n2)CC1 was read as NS1 function inh inactive, AmpC detergent inactive, Shiga toxin inh inactive, AmpC inh no detg inactive and CHX counter inactive.
For COc1ccc(/C=C2/SC(=S)N(CCCC(=O)Nc3ccc(O)cc3)C2=O)cc1OC the results were NS1 function inh inactive, AmpC detergent inactive, Shiga toxin inh inactive, AmpC inh no detg inactive and CHX counter inactive.
`COc1ccc(C2Nc3ccccc3C(=O)N2c2ccc(C)cc2)cc1Cn1nnc2ccccc21` (stereo unspecified) gave NS1 function inh inactive, AmpC detergent inactive, Shiga toxin inh 53.0, AmpC inh no detg inactive and CHX counter 50.9.
`CCOC(=O)c1csc(NC(=O)c2ccc3c(c2)OCCO3)n1` gave NS1 function inh inactive, AmpC detergent inactive, Shiga toxin inh 127, AmpC inh no detg inactive and CHX counter 51.
Screening Cc1ccc(-c2nc(-c3nccc4ccccc34)oc2-c2ccccc2)cc1 returned NS1 function inh inactive, AmpC detergent inactive, Shiga toxin inh 98, AmpC inh no detg inactive and CHX counter 22.
Screening O=c1[nH]nc(Cc2ccc3ccccc3n2)c2ccccc12 returned NS1 function inh inactive, AmpC detergent inactive, Shiga toxin inh 36, AmpC inh no detg inactive and CHX counter 28.
For O=C1CCC[C@@H]2CC(NCc3ccc(Cl)c(Cl)c3)C[C@@H]3CCN1[C@H]23 (stereo partly specified) the results were Shiga toxin inh inactive and CHX counter inactive.
Screening COc1ccc2nc(/C=N/NC(=O)[C@@H]3CCCN3C(=O)OC(C)(C)C)ccc2c1 returned NS1 function inh inactive, AmpC detergent inactive, Shiga toxin inh 76.2, AmpC inh no detg inactive and CHX counter 45.5.
`Cc1cc(C)c(NC(=O)Cc2csc(C)n2)c(Cl)c1` gave AmpC detergent inactive.
For O=C(CCS(=O)(=O)Cc1ccc(Cl)cc1)NCCc1ccccc1 the results were AmpC detergent inconclusive, Shiga toxin inh inactive, AmpC inh no detg inactive and CHX counter 19.
CCCn1nnnc1SCC(=O)c1ccc2c(c1)OCCO2 was read as NS1 function inh inactive, AmpC detergent inactive, Shiga toxin inh 74, AmpC inh no detg inactive and CHX counter 36.
Screening CC12CCC(=O)N1C(C(=O)Nc1nnc(SCc3ccccc3F)s1)CS2 (stereo unspecified) returned NS1 function inh inactive, AmpC detergent inactive, Shiga toxin inh 56, AmpC inh no detg inactive and CHX counter 20.
For Cc1c(C(=O)OC2CCCC2)[nH]c2c1C(=O)CC(c1ccc(C(C)(C)C)cc1)C2 (stereo unspecified) the results were AmpC detergent inactive.
